# This is one part of a sample in which hits are shown more often than they occur.
# Dicer inh – inhibitors of human Dicer processing of pre-microRNA. Q9UPY3. cat-ELCCA pre-miR-21 Dicer processing, chemiluminescence; stronger effect = higher value. z-score at 25 µM. hit rate 6% among 47,000. AID 1347074; in the data active means z-score above about 3, passing the limit was not always enough;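 further: plate controls were vehicle for no effect and no enzyme for full effect; higher signal means more uncleaved substrate so more Dicer inhibition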
# An asterisk follows results filed as active; ! = a repeat was not active.
SMILES,Dicer inh
Cc1cccc(C)c1N1C(=O)CSCC1=O,-2.44
COc1nc(NCC(C)C)nc(Oc2ccc(=O)[nH]n2)n1,-0.42
N/C(=N\S(=O)(=O)c1cc(C(F)(F)F)cc(C(F)(F)F)c1)N1CCSCC1,5.54*
CN(C)c1ncnc2c1C(c1ccc(Br)cc1)c1c(ncnc1N(C)C)O2,4.98*
C/C(=N\NC(=O)CN1C(=O)CSc2ccccc21)c1ccco1,-0.42
Cc1ccc2nc(-c3ccc(N)cc3)oc2c1,0.3
COc1ccc(O)c(C2=NN3C(C2)c2cc(Br)ccc2OC3c2ccncc2)c1 (stereo not given),13.1*
Oc1ccc2ccccc2c1CN1CCN(c2ccc(F)cc2)CC1,-3.35
CCOC(=O)c1c(NS(C)(=O)=O)sc(C)c1C,-0.77
O=c1oc2ccc(NS(=O)(=O)c3ccc(F)cc3)cc2s1,4.91*
CCOC(=O)/C(C)=N/Nc1ccc(F)cc1F,-0.65
CCOC(=O)c1cc(C(C)(C)C)n(-c2ccc(N3CCOCC3)cc2)c1C,1.22
CS(=O)c1sc(Cl)c2c1C(=O)CCC2 (stereo not given),-1.42
COC(=O)C(CCSC)NC(=O)c1cc2c(n(-c3ccccc3)c1=O)CCCC2=O (stereo not given),2.11
COC(=O)C1=C(C)NC2=C(C(=O)CC(c3ccccc3)C2)C1c1ccccc1OC(C)C (stereo not given),0.57
CC(C)(C)c1ccc(C(=O)CC2(O)C(=O)Nc3ccc(Cl)cc32)cc1 (stereo not given),1.32
O=[N+]([O-])c1ccc2c(c1)c(CO)cn2Cc1ccccc1,-0.16
Cc1ccc2c(c1)c(C)c(C)n2CC(O)CN1CCCCC1C (stereo not given),3.64*
O=C(N/N=C/C=C/c1ccccc1)N/N=C/C=C/c1ccccc1,-0.35
Nc1ccc2nc(SCc3ccc(F)cc3)sc2c1,-1.87
Cn1nc(-c2ccccc2)cc1NC(=O)Nc1ccc(C(C)(C)C)cc1,1.02
CCOC(=O)c1cnn2c(C)cc(-c3ccc(OCC)cc3)nc12,-1.85
O=C(NCc1ccc(C(F)(F)F)cc1)c1cc2ccc3ccccc3c2s1,2.77
Cc1ccc2[nH]c(=O)cc(C(=O)OCC(=O)c3ccc(Br)cc3)c2c1,-0.05
CC1CCc2c(sc(NC(=O)c3ccco3)c2C(=O)N2CCOCC2)C1 (stereo not given),3*
SMILES,Dicer inh
CCOC(=O)CN1C(=O)C(=O)c2ccccc21,4.6*
Cc1ccc2nc(-c3ccc(Cl)c(C)c3)cn2c1,0.09
CS(=O)c1sc(C#N)c2c1C(=O)CCC2 (stereo not given),-1.69
c1ccc(CNc2ncnc3sc4c(c23)CCCC4)cc1,-0.56
CCOC(=O)c1c(NC(C)=O)sc2c1CCC(Sc1ccccc1)C2=O (stereo not given),0.59
COc1ccccc1N1CCN(S(=O)(=O)c2ccc(S(N)(=O)=O)cc2)CC1,1.72
CCOc1ccc(-n2nc3ccc(N)cc3n2)cc1,-3.8
CCOC(=O)C1=C(C)NC2=C(C(=O)CC(C)(C)C2)C1c1ccccc1 (stereo not given),-1.85
COc1ccc(-c2nc3cc(NS(=O)(=O)c4ccccc4)ccc3o2)cc1Br,1.1
CC(C)(C)OC(=O)NC(COCc1ccccc1)C(=O)NCc1ccccc1 (stereo not given),-0.87
CC(C)(C)OC(=O)N1Cc2ccccc2C[C@@H]1C(=O)NCc1cccs1,-0.54
COc1cccc(C2Oc3c(OC)cccc3C3CC(c4cc(OC)ccc4O)=NN32)c1 (stereo not given),2.65
CCS(=O)(=O)N1CCN(CC2CC=CCC2)CC1 (stereo not given),3.72*
O=C(CN1C2=NCCN2c2ccccc21)c1ccc(F)cc1,-0.27
CCO/C=C1\C(=O)N(c2ccc(C)cc2)C(=O)c2cc(OC)ccc21,0.4
N#C/C(=C\Nc1cnccn1)C(=O)c1cccs1,0.7
COc1cccc(CN2CCN(Cc3c[nH]c4ccccc34)CC2)c1OC,3.35*
CCOC(=O)/C(C#N)=C/Nc1ccc2oc3ncccc3c(=O)c2c1,-1.12
CC(C)(C)OC(=O)NC1CCN(C(=O)Nc2ccc(F)cc2F)CC1,0.45
O=C1C=C(SCC(=O)Nc2ccc(Cl)cc2)SC(c2ccccc2)C1 (stereo not given),-0.76
Cc1cc(C)c2c(c1)-c1cc(C)nn1C(c1ccc(O)cc1O)N2 (stereo not given),1.41
COC(=O)/C(C#N)=C/c1ccc(SC)s1,0.9
CCc1nc2c(=O)n(C)c3c(c(=O)n(-c4ccccc4)c(=O)n3-c3ccccc3)c2o1,-0.13
c1ccc(CSc2nnc3nc4c5ccccc5c5ccccc5c4nn23)cc1,-0.86
COC(=O)c1ccc(C2Oc3ccccc3C3CC(c4cc(OC)ccc4O)=NN32)cc1 (stereo not given),2.66
SMILES,Dicer inh
O=C(CSc1nc(-c2cccs2)cc(C(F)(F)F)n1)NCc1ccco1,0.51
O=S(=O)(c1ccc(Cl)cc1)c1ccc(N=Cc2ccccc2O)cc1Cl,1.52
OC1(c2ccc(F)cc2)Cc2ccccc2C2=NCCN21 (stereo not given),5.64*
COc1cc(C2N=C(N)Nc3nc4ccccc4n32)ccc1O (stereo not given),5.87*
O=S(=O)(Nc1ccc2oc(-c3ccccc3F)nc2c1)c1ccccc1,-0.51
COc1ccc(CNc2nc3ccccc3n2CCN2CCOCC2)c(OC)c1,3.49*
CCOC(=O)c1c(N/N=C/c2cccc(O)c2)n[nH]c1C,-0.07
Clc1ccccc1OCc1nc(-c2ccccc2)no1,0.77
CCOC(=O)CSc1nc2nc(C)cc(C)c2c(=O)[nH]1,0.09
Cc1ccc(-n2c(-c3ccccc3)c[n+]3c2CCCCC3)cc1,-1.54
COc1ccc(OC)c(Nc2nc3nonc3nc2Nc2cccc(Br)c2)c1,1.98
CCOC(=O)c1c(Cl)c(C(C)(C)C)nc(Sc2ccccn2)c1C#N,2.03
CCCN1CN=C(Nc2nc(C)c3cc(C)ccc3n2)NC1,0.56
C#CC(C)(C)NS(=O)(=O)c1ccc(F)cc1,-0.55
O=C(CSc1nc(O)cc(=O)n1-c1ccccc1F)N1CCc2ccccc21,5.53*
Cc1onc(-c2ccccc2Cl)c1C(=O)ONC1=NCCCC1,-0.21
O=C(O)c1cc([N+](=O)[O-])ccc1NCc1ccco1,-0.82
COC(=O)c1c(C)oc2ccc(NS(=O)(=O)c3ccc(Br)cc3)cc12,0.56
N/C(=N\NC(=S)Nc1ccccc1C(F)(F)F)c1ccccn1,4.28*
CCOC(=O)c1c(NC(=O)c2nc3n(n2)C(C(F)F)CC(C)N3)sc2c1CCC(C)C2 (stereo not given),0.86
CC1(C)CC(=O)c2cnc(N3CCN(Cc4ccc5c(c4)OCO5)CC3)nc2C1,1.08
CCOc1c(N2CCOCC2)c(=O)c1=O,0.88
Cc1ccc2ncnc(NCc3ccco3)c2c1,4.49*
O=C1CC(C(=O)Nc2cccc(F)c2)n2c(nc3ccccc32)N1 (stereo not given),-0.23
Cc1ccc(S(=O)(=O)Nc2cc(Cl)c3oc(=O)sc3c2)c(C)c1,11.9*
SMILES,Dicer inh
CCCC1C2C(=O)N(c3ccccc3)C(=O)C2ON1c1ccc(Cl)c(Cl)c1 (stereo not given),7.22*
CSc1nnc(-c2ccc(Br)s2)n1C,-1.5
C#CCOC(=O)Nc1cnc(OCC)c(C(F)(F)F)c1,-0.38
O=C(CCc1nc2ccccc2[nH]c1=O)OCc1ccc(Br)cc1,1.56
N#Cc1c(-c2cccs2)c2c([nH]c1=O)CCCC2,-1.09
CCN(CC)c1cnn(-c2c(Cl)cc(C(F)(F)F)cc2Cl)c(=O)c1Cl,-1.2
CCCCSc1nnc2c(n1)OC(c1cccn1C)N(C(C)=O)c1ccccc1-2 (stereo not given),0.28
CCOC(=O)C(NC(=O)c1ccccc1Cl)(Nc1cccc(C)n1)C(F)(F)F (stereo not given),1.93
COc1cccc(/C=N/NC(=O)CN2C(=O)CSc3ccccc32)c1,3.19*
Cc1cc(C)nc(N2CCN(C(=O)CSc3nc4ccccc4nc3N3CCCCC3)CC2)n1,2.56
CSc1nc2ccc(NC(=O)c3ccccc3C(F)(F)F)cc2s1,-1.25
